Source: US20150023943, “REF Nuclease for Site-Specific REF-Mediated DNA Cleavage” (Wisconsin Alumni Research Foundation, published 2015)

Biological target: T1, φW39 ΔN59 Ref (Bacteriophage phi W39)
T1 chain: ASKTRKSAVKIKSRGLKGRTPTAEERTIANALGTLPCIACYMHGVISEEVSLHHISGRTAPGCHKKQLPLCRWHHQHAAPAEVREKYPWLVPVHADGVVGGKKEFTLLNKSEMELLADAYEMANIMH
Assay: FP; Kd value only in FIG. 6C; 15 mM Mg acetate, pH 8.5, 25 C
Conditions: tags: expressed from pET21A with NdeI start Met; label: 5'-6FAM; ssDNA
Description: Ref proteins at 0.5-10,000 nM were incubated with 2 nM AJM25 71mer ssDNA or AJM25 annealed with AJG52 71mer to make a linear 71 bp dsDNA substrate in 25 mM Tris-acetate (pH 8.5), 3 mM potassium glutamate, 15 mM magnesium acetate, and 5% w/v glycerol at room temperature for 15 minutes. Fluorescence anisotropy (FA) was measured at 25° C., using a Tecan Infinite M1000 instrument with 470-nm excitation and 535-nm emission wavelengths for at least three replicates. The average FA values were plotted with one standard deviation of the mean shown as error. Prism software was used to convert FA values to the percent of DNA bound and apparent dissociation constants were determined using one-site, specific binding with Hill coefficient.

Q: For “CAGAAGTAAGTTGGCCGCAGTGTTATCACTCATGGTTATGGCAGCACTGCATAATTCTCTTACTGTCATGC”, which binding signal is on record?
A: 40 fold reduction in affinity
